# The source made the active and inactive calls. Unless noted, the rule behind the calls is not given here.
# Experiments:
# [1] = tested on: Wnt5a (protein binding on small-molecule microarray); experiment: Wnt5a binders on small-molecule microarray, primary screen, biophysical, 635/667 nm fluorescence (AID 1142); conditions: 635 nm fluorescence, higher = more signal;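 note: fluorescence read at 667 nm with signal to noise per printed feature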
# [2] = cell viability in Huh7 cells, primary screen, cytotoxicity control for HCV replication inhibitor project, CellTiter-Glo luminescence, basal, 48 h (AID 1143); conditions: Huh7 HCV replicon, higher = more signal, called active from +8 up or from −8 down;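 note: Huh7 hepatoma cells carrying a hepatitis C replication reporter with no stimulus; test concentration not given here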
# [3] = P. aeruginosa biofilm formation inhibitors, primary screen, PAO1 strain, BacTiter-Glo luminescence, LB-PBS (AID 1144); conditions: 12 h, higher = more signal
# [4] = CREB reporter modulators without forskolin, primary screen, cell-based, PC12, CRE-LacZ reporter, unstimulated (AID 1145); conditions: no forskolin, luminescence, 4.5 h, higher = more signal, called active from +8 up or from −8 down
# [5] = CREB reporter modulators under forskolin, primary screen, cell-based, PC12, CRE-LacZ reporter, forskolin-stimulated (AID 1146); conditions: luminescence, 4.5 h, higher = more signal, called active from +8 up or from −8 down;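 note: PC12 cells with 6xCRE LacZ reporter stimulated by forskolin 10 µM; beta-galactosidase reporter signal reflecting CREB driven transcription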
# [6] = biological target: Streptavidin (Streptomyces avidinii) (UniProt P22629); experiment: streptavidin binders on small-molecule microarray, primary screen, artefact control for SMM compound annotation, biophysical, 635/667 nm fluorescence (AID 1147); conditions: streptavidin binding, higher = more signal;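 note: signal reflects streptavidin binding to arrayed compounds as a control protein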
# Chain of Streptavidin (Streptomyces avidinii) (P22629 whole entry, looked up): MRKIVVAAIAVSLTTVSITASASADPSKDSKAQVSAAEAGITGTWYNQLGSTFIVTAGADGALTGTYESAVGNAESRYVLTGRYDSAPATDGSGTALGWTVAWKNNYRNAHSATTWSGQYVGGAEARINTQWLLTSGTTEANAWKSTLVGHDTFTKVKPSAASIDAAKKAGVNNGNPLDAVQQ
# [7] = small-molecule binders of probe aInhba, primary screen, biochemical, small-molecule microarray, 635/667 nm fluorescence (AID 1148); conditions: higher = more signal;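 note: score merges 667nm spot fluorescence with signal-to-noise for antibody binding to printed compounds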
# Torsin-1A (Homo sapiens) [8] = biological target: Torsin-1A (Homo sapiens) (UniProt O14656); experiment: torsin A binders from cell lysate, primary screen, small-molecule microarray, wild-type, 635/667 nm (AID 1149); conditions: COS7 hTOR1A-WT lysate, 635 nm fluorescence, higher = more signal
# Chain of Torsin-1A (Homo sapiens) (O14656 whole entry, looked up): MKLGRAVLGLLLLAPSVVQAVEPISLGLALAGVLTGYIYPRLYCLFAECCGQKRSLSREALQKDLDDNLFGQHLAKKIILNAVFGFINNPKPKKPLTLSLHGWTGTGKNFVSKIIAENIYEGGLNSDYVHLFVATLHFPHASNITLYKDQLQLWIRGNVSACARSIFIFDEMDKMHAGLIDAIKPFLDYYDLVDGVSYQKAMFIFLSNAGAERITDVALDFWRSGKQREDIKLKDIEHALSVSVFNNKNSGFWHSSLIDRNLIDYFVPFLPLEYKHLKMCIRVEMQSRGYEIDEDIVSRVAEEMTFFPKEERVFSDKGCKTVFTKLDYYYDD
# Torsin-1A (Homo sapiens) [9] = biological target: Torsin-1A (Homo sapiens) (UniProt O14656); experiment: small-molecule binders of mutant TOR1A in lysate, primary screen, cell lysate, small-molecule microarray, COS7 lysate, 635/667 nm fluorescence (AID 1150); conditions: COS7 hTOR1A mutant lysate, 635 nm fluorescence, higher = more signal;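 note: score pools 667 nm emission and signal to noise measuring lysate protein binding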
# [10] = tested on: Sonic hedgehog protein (Shh); experiment: small-molecule binders of Shh protein, primary screen, biochemical, small-molecule microarray, 635/667 nm fluorescence (AID 1151); conditions: small-molecule microarray binding, 635 nm fluorescence; higher = more signal;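 note: Shh protein binding to compounds spotted on small-molecule microarray slides; score combines spot fluorescence intensity with signal-to-noise across triplicate slides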
# [11] = E. coli DRC41 culture turbidity changes, primary screen, E. coli filamentation inducer project, strain DRC41, OD650, 48 h (AID 1152);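 note: E. coli MC1000 strain DRC41 lacking acrAB efflux pump and sulA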; conditions: E. coli DRC41 (acrAB sulA), higher = more signal, called active from +8 up or from −8 down
# [12] = small-molecule binders of probe aLefty1, primary screen, biochemical, small-molecule microarray, 635/667 nm fluorescence (AID 1153); conditions: higher = more signal;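 note: score merges spot fluorescence with signal-to-noise ratio from the scanned slide images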
# [13] = PSAC antagonists in infected red cells, primary screen, cell-based, P. falciparum Indochina, OD700, 1 h (AID 1154); conditions: P. falciparum Indochina infected RBC osmotic lysis, higher = more signal, called active from +8 up or from −8 down
# [14] = PSAC antagonists in infected red cells, primary screen, cell-based, P. falciparum Indochina, OD700, 2 h (AID 1155);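 note: lysis reports solute entry through the parasite surface anion channel PSAC; channel blockers reduce lysis of infected cells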; conditions: P. falciparum Indochina infected erythrocytes, osmotic lysis OD700; higher = more signal, called active from +8 up or from −8 down
# [15] = osmotic lysis modulators in infected erythrocytes, primary screen, PSAC antagonist project, cell-based, P. falciparum Indochina, OD700, 3 h (AID 1156); conditions: higher = more signal, called active from +8 up or from −8 down
# [16] = PSAC antagonists in infected red cells, primary screen, cell-based, P. falciparum Indochina, OD700, 18 h (AID 1157); conditions: P. falciparum Indochina infected erythrocytes, osmotic lysis OD700, 18 h; higher = more signal, called active from +8 up or from −8 down
# [17] = modulators of S6 phosphorylation in cells, primary screen, cell-based, A549, cytoblot, luminescence, serum-stimulated (AID 1158); conditions: A549 phospho-S6 cytoblot, 5 h, higher = more signal;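 note: serum-stimulated A549 lung adenocarcinoma cells; signal is phosphorylated S6 detected by cytoblot immunostaining with HRP secondary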
# [18] = biological target: NADPH oxidase 2 (Homo sapiens) (UniProt P04839); experiment: NOX2-dependent H2O2 signal modulators, primary screen, NOX inhibitor project, cell-based, HEK293-NOX2, PMA-stimulated, Amplex Red fluorescence (AID 1159); conditions: 45 min, higher = more signal, called active from +8 up or from −8 down; note: test concentration not given here
# Chain of NADPH oxidase 2 (Homo sapiens) (P04839 whole entry, looked up): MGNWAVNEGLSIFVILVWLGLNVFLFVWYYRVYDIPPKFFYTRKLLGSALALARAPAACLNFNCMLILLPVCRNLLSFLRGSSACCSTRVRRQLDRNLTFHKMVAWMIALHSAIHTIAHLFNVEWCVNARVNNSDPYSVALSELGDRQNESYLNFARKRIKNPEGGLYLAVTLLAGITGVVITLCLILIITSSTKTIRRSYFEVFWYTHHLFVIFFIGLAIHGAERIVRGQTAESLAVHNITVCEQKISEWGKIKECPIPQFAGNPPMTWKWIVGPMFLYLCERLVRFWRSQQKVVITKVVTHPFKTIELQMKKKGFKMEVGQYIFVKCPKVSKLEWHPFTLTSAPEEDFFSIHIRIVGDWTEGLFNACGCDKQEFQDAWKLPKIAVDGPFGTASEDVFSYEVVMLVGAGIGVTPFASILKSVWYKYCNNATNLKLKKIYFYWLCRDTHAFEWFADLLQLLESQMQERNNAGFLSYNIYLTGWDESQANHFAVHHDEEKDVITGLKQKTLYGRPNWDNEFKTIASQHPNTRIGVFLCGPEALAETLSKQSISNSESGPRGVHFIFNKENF
# [19] = biological target: NADPH oxidase 4 (Homo sapiens) (UniProt Q9NPH5); experiment: NOX4-dependent H2O2 signal modulators, primary screen, NOX inhibitor project, cell-based, HEK293-NOX4, tetracycline-induced, Amplex Red fluorescence (AID 1160); conditions: 45 min, higher = more signal, called active from +8 up or from −8 down
# Chain of NADPH oxidase 4 (Homo sapiens) (Q9NPH5 whole entry, looked up): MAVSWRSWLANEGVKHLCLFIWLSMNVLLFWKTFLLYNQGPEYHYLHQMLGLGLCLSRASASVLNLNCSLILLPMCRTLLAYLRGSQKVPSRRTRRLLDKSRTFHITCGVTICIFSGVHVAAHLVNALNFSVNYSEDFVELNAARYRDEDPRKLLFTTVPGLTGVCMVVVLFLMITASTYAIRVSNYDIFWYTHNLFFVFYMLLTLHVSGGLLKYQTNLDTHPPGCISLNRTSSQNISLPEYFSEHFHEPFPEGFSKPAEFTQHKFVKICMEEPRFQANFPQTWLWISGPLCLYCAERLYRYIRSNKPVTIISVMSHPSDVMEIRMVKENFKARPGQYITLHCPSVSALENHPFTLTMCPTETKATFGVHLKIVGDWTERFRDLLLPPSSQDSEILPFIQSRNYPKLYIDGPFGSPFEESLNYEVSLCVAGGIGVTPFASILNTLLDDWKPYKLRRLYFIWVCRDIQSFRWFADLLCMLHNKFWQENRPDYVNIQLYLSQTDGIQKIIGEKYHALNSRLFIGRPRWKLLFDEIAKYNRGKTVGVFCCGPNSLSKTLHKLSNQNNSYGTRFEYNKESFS
# [20] = biological target: NADPH oxidase 5 (Homo sapiens) (UniProt Q96PH1); experiment: NOX5-dependent H2O2 signal modulators, primary screen, NOX inhibitor project, cell-based, HEK293-NOX5, Amplex Red fluorescence (AID 1161); conditions: HEK293-NOX5, ionomycin, 45 min, higher = more signal
# Chain of NADPH oxidase 5 (Homo sapiens) (Q96PH1 whole entry, looked up): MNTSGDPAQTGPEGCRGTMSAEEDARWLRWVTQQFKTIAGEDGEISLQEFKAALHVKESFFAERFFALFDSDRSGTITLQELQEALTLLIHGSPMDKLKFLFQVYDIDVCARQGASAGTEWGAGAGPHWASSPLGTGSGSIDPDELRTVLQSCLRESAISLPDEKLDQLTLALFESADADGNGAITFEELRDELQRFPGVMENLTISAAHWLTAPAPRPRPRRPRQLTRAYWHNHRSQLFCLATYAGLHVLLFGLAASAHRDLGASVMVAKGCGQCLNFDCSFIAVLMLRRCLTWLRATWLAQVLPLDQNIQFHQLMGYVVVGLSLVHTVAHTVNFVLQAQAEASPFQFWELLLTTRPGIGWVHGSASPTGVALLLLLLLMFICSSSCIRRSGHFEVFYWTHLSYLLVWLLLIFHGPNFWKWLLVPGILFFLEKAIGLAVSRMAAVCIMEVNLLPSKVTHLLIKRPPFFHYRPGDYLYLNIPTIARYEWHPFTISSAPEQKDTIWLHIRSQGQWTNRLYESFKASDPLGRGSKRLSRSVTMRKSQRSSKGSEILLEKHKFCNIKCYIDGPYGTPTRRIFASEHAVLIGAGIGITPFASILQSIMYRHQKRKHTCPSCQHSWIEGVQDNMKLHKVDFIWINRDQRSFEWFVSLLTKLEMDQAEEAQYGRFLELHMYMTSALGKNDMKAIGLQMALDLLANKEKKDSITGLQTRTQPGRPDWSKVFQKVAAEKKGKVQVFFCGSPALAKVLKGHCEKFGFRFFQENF
SMILES,composite z-score [1],z-score [2],z-score [3],z-score [4],z-score [5],composite z-score [6],composite z-score [7],composite z-score (Torsin-1A (Homo sapiens) [8]),composite z-score (Torsin-1A (Homo sapiens) [9]),composite z-score [10],z-score [11],composite z-score [12],z-score [13],z-score [14],z-score [15],z-score [16],z-score [17],z-score [18],z-score [19],z-score [20]
C=CCNC(=O)[C@@H]1[C@H]2C(=O)O[C@H](c3ccccc3)[C@H](c3ccccc3)N2[C@H](c2ccc(O)cc2)[C@@]12C(=O)Nc1ccc(C#CCNC(N)=O)cc12,-0.525,-0.0804 (inactive),-0.233 (inactive),1.21 (inactive),-0.434 (inactive),-0.325,-0.339,-0.138,0.121,0.316,-1.29 (inactive),0.186,0.448 (inactive),-0.261 (inactive),-0.519 (inactive),0.32 (inactive),-0.203,0.334 (inactive),-0.211 (inactive),0.0297
COC(=O)C[C@H]1O[C@]2(C(=O)N(C)c3ccccc32)[C@@H](C)[C@@H]1[Si](C)(C)F,0.56,-1.18 (inactive),-0.852 (inactive),1.03 (inactive),-0.383 (inactive),0.454,0.0301,0.142,0.164,1.79,2.91 (inactive),0.0982,-0.0899 (inactive),-0.562 (inactive),-0.338 (inactive),-2.12 (inactive),1.26,-0.771 (inactive),0.555 (inactive),1.45
COc1ccc(/C=C/C=O)cc1,0.156,0.0307 (inactive),-0.577 (inactive),0.209 (inactive),0.561 (inactive),0.166,-0.102,-0.238,0.0564,1.6,0.0676 (inactive),0.11,-0.0134 (inactive),-0.113 (inactive),0.392 (inactive),0.0327 (inactive),-0.416,-0.721 (inactive),-0.379 (inactive),0.589
[N-]=[N+]=Nc1ccccc1[C@H]1OC(c2ccc(OCCCO)cc2)=N[C@@]1(CCS(=O)(=O)c1ccccc1)C(=O)NCC(O)CO (stereo not given in full),0.751,-1.46 (inactive),0.732 (inactive),0.848 (inactive),-0.249 (inactive),1.29,0.15,1.26,0.774,-1.02,-0.562 (inactive),0.0919,29.7 (active),28.2 (active),1.72 (inactive),2.09 (inactive),-0.235,1.09 (inactive),-0.0647 (inactive),-1.07
C=C(CC1([C@@H](NP(=O)(c2ccccc2)c2ccccc2)[C@H]2C[C@@H]2CCCC)CC1)c1ccccc1,0.542,-3.74 (inactive),0.955 (inactive),0.4 (inactive),0.151 (inactive),1.39,0.374,0.443,0.738,-0.509,-1.67 (inactive),0.568,0.579 (inactive),0.495 (inactive),2.62 (inactive),0.935 (inactive),0.534,-0.538 (inactive),-0.988 (inactive),-2.95
C=CCC(OC(C)=O)[C@@H]1[C@@H](N(Cc2ccc(-c3ccccc3)cc2)C(=O)c2ccc(-c3ccccc3)cc2)c2cc(OCCCO)ccc2N1C(=O)Cc1ccc2ccccc2c1 (stereo not given in full),0.102,0.315 (inactive),-0.0138 (inactive),0.208 (inactive),0.411 (inactive),0.497,0.0051,-0.395,0.42,0.523,-0.706 (inactive),0.155,0.05 (inactive),0.129 (inactive),-0.472 (inactive),0.408 (inactive),-0.309,0.795 (inactive),1 (inactive),0.532
COCCOC(=O)N1C(=O)[C@@]2(c3cc(C#CCNC(N)=O)ccc31)[C@H](C(=O)N1CCN(c3ncccn3)CC1)[C@H]1C(=O)O[C@H](c3ccccc3)[C@H](c3ccccc3)N1[C@@H]2c1ccc(OCCO)cc1,0.344,0.0164 (inactive),-0.82 (inactive),1.04 (inactive),-0.0748 (inactive),0.619,0.0154,1.44,0.453,0.911,-0.492 (inactive),0.267,6.11 (inactive),1.93 (inactive),1.26 (inactive),0.778 (inactive),-0.319,1.64 (inactive),0.971 (inactive),-0.121
COc1cc(NN2C(C(O)c3ccco3)C=CC3C(=O)N(c4ccccc4)C(=O)C32)cc(OC)c1OC (stereo not given),-0.286,-2.49 (inactive),-0.225 (inactive),0.0501 (inactive),-0.462 (inactive),0.0123,-0.153,-0.967,0.594,0.179,-1.37 (inactive),-0.441,0.886 (inactive),-1.47 (inactive),1.06 (inactive),-1.28 (inactive),1.29,-3.15 (inactive),-4.23 (inactive),-5.73
CO[C@H]1O[C@H](CO)[C@@H](OC(=O)Nc2ccccc2)[C@H](OC(=O)Nc2ccccc2)[C@@H]1OC(=O)Nc1ccccc1,1.13,-4.73 (inactive),-0.309 (inactive),0.101 (inactive),-0.825 (inactive),0.467,0.347,0.451,0.872,1.48,-0.24 (inactive),-0.369,6.99 (inactive),1.35 (inactive),0.111 (inactive),1.18 (inactive),0.725,-3.38 (inactive),-0.394 (inactive),-1.13

# From PubChem BioAssay
